Compounds without any hit were thinned out: in the full panel of roughly 79,000, 15% have a hit. The source made the active and inactive calls. No stated cut-off is given here; in the data, active means growth inhibition above about 70%; inactive means the rest.
What was measured:
[1] = NCI Yeast Anticancer Drug Screen. Data for the wt1 strain (AID 149);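 further: 0% = growth of vehicle-treated wt1 cultures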; conditions: S. cerevisiae wt1 strain (SPY 50644) growth inhibition, active compounds read high
Procedure, shortened: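 Growth inhibition read against vehicle controls after compound exposure of the wt1 yeast strain.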

[2] = NCI Yeast Anticancer Drug Screen. Data for the rad50EPP+ strain (AID 151);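 further: 0% = growth of vehicle-treated control cultures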; conditions: S. cerevisiae rad50 mutant strain, active compounds read high
Procedure, shortened: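 Exposing the rad50EPP+ strain to each compound, growth was compared with vehicle-only cultures to give inhibition.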

[3] = NCI Yeast Anticancer Drug Screen. Data for the mgt1 strain (AID 153); conditions: S. cerevisiae mgt1 mutant growth inhibition, active compounds read high
Procedure, shortened: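 Genetically defined yeast (mgt1) treated with compound; inhibition of growth expressed against vehicle-treated controls.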

[4] = NCI Yeast Anticancer Drug Screen. Data for the rad50 strain (AID 155);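 further: 0% = growth of vehicle-only cultures of the same strain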; conditions: S. cerevisiae rad50 strain growth inhibition, active compounds read high
Procedure, shortened: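 Readout: growth inhibition relative to vehicle-treated cultures. Compound exposure was carried out in a genetically defined yeast strain deficient in DNA damage repair.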

[5] = NCI Yeast Anticancer Drug Screen. Data for the mec2-1 strain (AID 157); conditions: S. cerevisiae mec2-1 strain, active compounds read high
Procedure, shortened: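 Readout is yeast growth inhibition, normalised to vehicle-treated controls, in the mec2-1 strain exposed to compound.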

[6] = NCI Yeast Anticancer Drug Screen. Data for the rad14 strain (AID 159);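 further: 0% = growth of vehicle-treated control cultures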; conditions: S. cerevisiae rad14 strain growth inhibition, active compounds read high
Procedure, shortened: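 Growth inhibition vs vehicle controls; genetically altered yeast strain (DNA damage repair defect) treated with test compounds.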

[7] = NCI Yeast Anticancer Drug Screen. Data for the sgs1 mgt1 strain (AID 161);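 further: 0% = growth of cultures given vehicle only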; conditions: S. cerevisiae sgs1 mgt1 strain, active compounds read high
Procedure, shortened: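 This yeast growth screen uses a strain with defined DNA-repair lesions; compound-treated growth is compared with vehicle-treated growth.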

[8] = NCI Yeast Anticancer Drug Screen. Data for the CLN2oe strain (AID 163);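 further: 0% = growth of vehicle-only control cultures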; conditions: S. cerevisiae CLN2oe strain, active compounds read high
Procedure, shortened: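 Values reflect how much compound exposure reduced yeast growth, referenced to vehicle-exposed cells. Assay organism is a strain with a defined genetic change affecting cell-cycle control.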

[9] = NCI Yeast Anticancer Drug Screen. Data for the cln2 rad14 strain (AID 165);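 further: 0% = growth equal to vehicle treated cultures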; conditions: S. cerevisiae cln2 rad14 strain, active compounds read high
Procedure, shortened: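 Relative to vehicle controls, growth inhibition of compound-treated cln2 rad14 yeast was recorded.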

[10] = NCI Yeast Anticancer Drug Screen. Data for the bub3 strain (AID 167); conditions: S. cerevisiae bub3 mutant strain, active compounds read high
Procedure, shortened: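 Readout: yeast growth inhibition, expressed relative to vehicle-only wells. The test organism is a mutant strain from a panel with lesions in DNA repair or checkpoint genes.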

[11] = NCI Yeast Anticancer Drug Screen. Data for the wt2 strain (AID 169);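 further: 0% = growth of vehicle-treated yeast cultures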; conditions: S. cerevisiae wt2 strain growth inhibition, active compounds read high
Procedure, shortened: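 Values express reduction in yeast growth under compound treatment, referenced to vehicle-treated cells.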

[12] = NCI Yeast Anticancer Drug Screen. Data for the mlh1 strain (AID 171);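 further: 0% = growth of vehicle-treated control cultures of the same strain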; conditions: S. cerevisiae mlh1 strain growth inhibition, active compounds read high
Procedure, shortened: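 Steps: expose the defined-mutant yeast strain to compound; expose a parallel culture to vehicle; measure growth; express compound effect as inhibition relative to the vehicle culture.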

[13] = NCI Yeast Anticancer Drug Screen. Data for the sgs1 strain (AID 173);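 further: 0% = growth of vehicle-only control cultures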; conditions: S. cerevisiae sgs1 mutant, active compounds read high
Procedure, shortened: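 Treat defined-mutant yeast with compound; measure growth; calculate inhibition relative to vehicle-treated cells.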

[14] = NCI Yeast Anticancer Drug Screen. Data for the mlh1 rad18 strain (AID 175); conditions: S. cerevisiae mlh1 rad18 strain growth inhibition, active compounds read high
Procedure, shortened: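 Test agents were incubated with a yeast strain of defined genotype (DNA damage repair defect). Inhibition of growth was derived by comparison with vehicle-exposed cultures.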

[15] = NCI Yeast Anticancer Drug Screen. Data for the rad18 strain (AID 177); conditions: S. cerevisiae rad18 mutant growth inhibition, active compounds read high
Procedure, shortened: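 A genetically defined yeast mutant impaired in DNA damage repair was treated with test compounds, then its growth was measured against cultures receiving vehicle alone.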

[16] = at 5.0 µM (retest, dose inferred, filed as 0.5)
[17] = at 50.0 µM (retest, dose inferred, filed as 5.0)

Measured: growth inhibition

CCOC(=O)c1cc([N+](=O)[O-])c(Sc2ncnc3nc[nH]c23)c([N+](=O)[O-])c1
inactive: [1]; at 1.2 µM -22% | [1]; at 3.7 µM -26% | [1]; at 11.0 µM -6% | [1]; at 33.0 µM 62% | [2]; at 1.2 µM -8% | [2]; at 3.7 µM -8% | [2]; at 11.0 µM -5% | [2]; at 33.0 µM 6% | [2]; at 100.0 µM 22% | [3]; at 1.2 µM -20% | [3]; at 3.7 µM -29% | [3]; at 11.0 µM 16% | [4]; at 1.2 µM -40% | [4]; at 3.7 µM -18% | [4]; [16] 31% | [4]; at 11.0 µM 11% | [4]; [17] 63% | [4]; at 50.0 µM 17.4% | [5]; at 1.2 µM -22% | [5]; at 3.7 µM -13% | [5]; [16] 29% | [5]; at 11.0 µM 38% | [5]; at 50.0 µM 58% | [6]; at 1.2 µM -34% | [6]; at 3.7 µM -23% | [6]; at 11.0 µM -3% | [7]; [16] 6% | [7]; [17] -13% | [7]; at 50.0 µM 56% | [8]; at 1.2 µM -18% | [8]; at 3.7 µM -2% | [8]; at 11.0 µM 29% | [8]; at 33.0 µM 49% | [9]; [16] -5% | [9]; [17] -64% | [9]; at 50.0 µM 60.3% | [10]; at 1.2 µM -19% | [10]; at 3.7 µM -7% | [10]; [16] 7% | [10]; at 11.0 µM 43% | [10]; [17] 34% | [10]; at 50.0 µM 33.1% | [11]; at 1.2 µM -31% | [11]; at 3.7 µM -25% | [11]; at 11.0 µM 2% | [11]; at 33.0 µM 46% | [12]; at 1.2 µM -28% | [12]; at 3.7 µM -23% | [12]; at 11.0 µM 50% | [13]; at 1.2 µM 13% | [13]; at 3.7 µM 13% | [13]; at 11.0 µM 41% | [14]; [16] 55% | [15]; at 1.2 µM -17% | [15]; at 3.7 µM 9% | [15]; at 11.0 µM 55%
active: [1]; at 100.0 µM 92% | [3]; at 33.0 µM 81% | [3]; at 100.0 µM 89% | [4]; at 33.0 µM 75% | [4]; at 100.0 µM 89% | [5]; at 33.0 µM 89% | [5]; [17] 75% | [5]; at 100.0 µM 91% | [6]; at 33.0 µM 72% | [6]; at 100.0 µM 87% | [8]; at 100.0 µM 83% | [10]; at 33.0 µM 88% | [10]; at 100.0 µM 88% | [11]; at 100.0 µM 85% | [12]; at 33.0 µM 90% | [12]; at 100.0 µM 90% | [13]; at 33.0 µM 71% | [13]; at 100.0 µM 87% | [14]; [17] 89% | [14]; at 50.0 µM 86.2% | [15]; at 33.0 µM 82% | [15]; at 100.0 µM 84%

CC12C(=O)OC(=O)C(c3ccccc31)c1ccccc12
active: [4]; at 50.0 µM 98.3% | [5]; at 50.0 µM 91% | [7]; at 50.0 µM 97.2% | [9]; at 50.0 µM 76.2% | [14]; at 50.0 µM 93.6%
inactive: [1]; at 1.2 µM 2% | [1]; at 3.7 µM -2% | [1]; at 11.0 µM 4% | [1]; at 33.0 µM 2% | [1]; at 100.0 µM 9% | [2]; at 1.2 µM -11% | [2]; at 3.7 µM -25% | [2]; at 11.0 µM -30% | [2]; at 33.0 µM 19% | [2]; at 100.0 µM 9% | [3]; at 1.2 µM -7% | [3]; at 3.7 µM -9% | [3]; at 11.0 µM -5% | [3]; at 33.0 µM -4% | [3]; at 100.0 µM -6% | [4]; at 1.2 µM -18% | [4]; at 3.7 µM -17% | [4]; [16] 43% | [4]; at 11.0 µM -16% | [4]; at 33.0 µM -16% | [4]; [17] 21% | [4]; at 100.0 µM 20% | [5]; at 1.2 µM -5% | [5]; at 3.7 µM -6% | [5]; [16] 47% | [5]; at 11.0 µM -5% | [5]; at 33.0 µM -5% | [5]; [17] 28% | [5]; at 100.0 µM -2% | [6]; at 1.2 µM -4% | [6]; at 3.7 µM -9% | [6]; at 11.0 µM 0% | [6]; at 33.0 µM 2% | [6]; at 100.0 µM 8% | [7]; [16] 33% | [7]; [17] 21% | [8]; at 1.2 µM -9% | [8]; at 3.7 µM -8% | [8]; at 11.0 µM -10% | [8]; at 33.0 µM -11% | [8]; at 100.0 µM -10% | [9]; [16] 9% | [9]; [17] 5% | [10]; at 1.2 µM -7% | [10]; at 3.7 µM -5% | [10]; [16] 28% | [10]; at 11.0 µM -8% | [10]; at 33.0 µM -5% | [10]; [17] 49% | [10]; at 50.0 µM 68.1% | [10]; at 100.0 µM 2% | [11]; at 1.2 µM -7% | [11]; at 3.7 µM -5% | [11]; at 11.0 µM 11% | [11]; at 33.0 µM 9% | [11]; at 100.0 µM 7% | [12]; at 1.2 µM -11% | [12]; at 3.7 µM -9% | [12]; at 11.0 µM -7% | [12]; at 33.0 µM -6% | [12]; at 100.0 µM -6% | [13]; at 1.2 µM -12% | [13]; at 3.7 µM -8% | [13]; at 11.0 µM -1% | [13]; at 33.0 µM 2% | [13]; at 100.0 µM 11% | [14]; [16] 58% | [14]; [17] 54% | [15]; at 1.2 µM -8% | [15]; at 3.7 µM -10% | [15]; at 11.0 µM -5% | [15]; at 33.0 µM 0% | [15]; at 100.0 µM -7%

— PubChem BioAssay (NCI)
